# From PubChem BioAssay AID1851 (National Center for Advancing Translational Sciences (NCATS), 2009)
# Several values for one entry are separate records, joined by “and”; a condition that tells them apart may be missing. Identical values can stand only once. Hit rate of the full screen: of about 16,000 compounds, about 4,000 (25%) were called active. Not shown: some 26% with an inconclusive outcome. The call rests on the fitted dose curve; in most records, active means well fitted curve in the direction sought with a large enough effect; inconclusive means small, poorly fitted or top-dose-only effect, or effect the other way; inactive means no such curve, though single readings can be large or run the other way. A selection follows. Where a structure was tested more than once in an assay, its records may differ in their call.
# Target: Cytochrome P450 2C9 (Homo sapiens) (UniProt P11712)
# Experiment: Cytochrome panel assay with activity outcomes
# Conditions: recombinant CYP, pro-luciferin dealkylation, luminescence, p450-cyp2c9; series mostly up to 57.1 µM
# On the % scale 0 is the no-effect control and ±100 the full control effect.
# Cytochrome P450 2C9 (Homo sapiens), sequence (P11712 whole entry, looked up): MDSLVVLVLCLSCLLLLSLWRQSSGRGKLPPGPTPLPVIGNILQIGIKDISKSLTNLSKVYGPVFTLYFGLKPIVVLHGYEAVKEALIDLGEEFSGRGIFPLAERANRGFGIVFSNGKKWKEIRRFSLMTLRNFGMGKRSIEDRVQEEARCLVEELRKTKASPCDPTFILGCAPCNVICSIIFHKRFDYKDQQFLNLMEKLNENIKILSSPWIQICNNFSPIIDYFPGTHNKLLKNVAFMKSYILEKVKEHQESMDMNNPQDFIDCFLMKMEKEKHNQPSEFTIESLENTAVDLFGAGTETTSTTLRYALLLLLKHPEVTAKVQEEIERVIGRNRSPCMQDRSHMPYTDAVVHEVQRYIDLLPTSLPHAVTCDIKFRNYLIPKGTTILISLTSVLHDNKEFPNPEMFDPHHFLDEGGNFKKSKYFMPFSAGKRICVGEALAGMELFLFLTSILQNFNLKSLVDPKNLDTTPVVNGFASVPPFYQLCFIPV
SMILES,AC50,"activity, negative = inhibition"
O=C(CC(NS(=O)(=O)c1ccc(Cl)cc1)c1ccco1)NCc1ccco1 (stereo not given),10 µM (active),
CCCC(=O)Nc1nc(-c2ccc3c(c2)CCN3S(C)(=O)=O)cs1,inactive,
NC1CCN(c2cccc(Cl)n2)CC1,inactive,
CC1CCCC(C)N1CC(O)COCC1COc2ccccc2O1 (stereo not given),inactive,
Nc1nc(Br)c2c(F)cccc2c1-c1ccc(Cl)cc1,4.47 µM (active),
CCN1C(=O)[C@H]2[C@H]3[C@H](O)[C@H](O)C/C(=N/O[C@@H](C)c4cn([C@H]5COC[C@H]5O)nn4)[C@@H]3CC[C@@H]2C1=O,,9.59% [at 11.4 µM] (inactive)
Cc1c2cnccc2c(C)c2c1c1ccccc1n2CCOC(=O)c1ccccc1,3.16 µM (active),
CN(C)c1ncc2nc(-c3cc(F)cc(F)c3)c(=O)n(CCc3ccccc3)c2n1,inactive,
NS(=O)(=O)c1cc2c(cc1C(F)(F)F)N[C@H](Cc1ccccc1)NS2(=O)=O,inactive,
O=C(Nc1cccc(NC(=O)c2ccccc2[N+](=O)[O-])n1)c1ccccc1[N+](=O)[O-],0.794 µM (active),
Cc1cccc(CNc2ncncc2-c2cccc(C#N)c2)c1,,-7.76% [at 2.29 µM] (inactive)
COC(=O)c1nnn(Cc2ccccc2)c1N,inactive,
Cc1c(NC(=O)CN2C(=O)C3C4C=CC(C4)C3C2=O)c(=O)n(-c2ccccc2)n1C (stereo not given),inactive,
CCC(C(=O)Nc1cccc(C(F)(F)F)c1)c1ccccc1 (stereo not given),2.82 µM (active),
CCN(CC)CCc1nc(-c2ccccc2)no1,inactive,
CCCC/C=C/C(NC(=O)c1ccco1)c1ccccc1 (stereo not given),15.8 µM (active),
CC1=NN(C(=O)c2ccncc2)C(=O)[C@@H]1N=Nc1ccc2ccccc2c1,,-11.2% [at 11.4 µM] (inactive)
Cc1cc2ccccc2n1CCNC(=O)C1CCCC1,inactive,
COc1ccc([C@H]2Sc3ccccc3N(CCN(C)C)C(=O)[C@H]2OC(C)=O)cc1,inactive,
COc1ccc(N(C)S(=O)(=O)c2ccc3c(c2)CCC(=O)N3)cc1,inactive,

SMILES,AC50,"activity, negative = inhibition"
COC(=O)c1cc2n(n1)CCN(Cc1ccccc1F)C2=O,10 µM (active),
CC(Cc1ccccc1)C(=O)NCc1ccccn1 (stereo not given),inactive,
O=S(=O)(c1ccc(Cl)cc1)c1cnc(-c2cccnc2)nc1-c1ccccc1,inactive,
CCNc1ncc2nc(-c3ccccc3)c(=O)n(C)c2n1,12.6 µM (active),
Cc1ccccc1/C=C\C1=NCCN1,inactive,
CC(C)OC(=O)c1cccc(C(=O)Oc2ccc(Br)cc2)n1,inactive,
CO[C@@]12C[C@@H](COC(=O)c3cncc(Br)c3)CN(C)[C@H]1Cc1cn(C)c3cccc2c13,inactive,
O=C(Nc1ccccc1)c1cc([N+](=O)[O-])ccc1Cl,6.31 µM (active),
Cn1cccc1C(=O)N1CCC2(CCN(Cc3ccccc3)CC2)CC1,inactive,
COc1c(C)c2c(c(O)c1C/C=C(\C)CCC(=O)O)C(=O)OC2,inactive,
N[C@@H]1CONC1=O,inactive,
COC(=O)c1ccccc1Oc1c(F)c(F)nc(N2CCOCC2)c1F,15.8 µM (active),
CCOC(=O)c1cnc2ccc(C)cc2c1Sc1ccccc1C(=O)OC,1.41 µM (active),
COCc1nc2c([nH]1)c(=O)n(C)c(=O)n2CC(C)C,inactive,
O=C(Nc1ccccc1)OC[C@H](CN1CCCCC1)OC(=O)Nc1ccccc1,inactive,
CSC(=NC#N)N1CCN(c2ccc(Cl)cc2)CC1,5.01 µM (active),
COc1ccccc1-c1ccc2ncnc(N3CCN(C)CC3)c2c1,,1.65% [at 2.29 µM] (inactive)
COC(=O)C/C=C\[C@@H](C)[C@@H](/C=N\O[C@@H](C)c1cn([C@H]2COC[C@H]2O)nn1)OC,,-15.9% [at 11.4 µM] (inactive)
O=C(O)c1cc(N=Cc2ccccc2O)cc(C(=O)O)c1,,7.44% [at 11.4 µM] (inactive)
CCN(CC(=O)O)CC(=O)O,,8.87% [at 11.4 µM] (inactive)

SMILES,AC50,"activity, negative = inhibition"
CCOc1ccc(OCC)c(-c2c(=O)n(OCc3ccc(C(C)(C)C)cc3)c3ccccc3[n+]2[O-])c1,6.31 µM (active),
N#CCCn1c(=O)c(CCc2ccccc2)nc2cnc(Oc3cccc(Cl)c3)nc21,3.16 µM (active),
CO[C@@H]1COC(=O)CC=C[C@@H](C)[C@@H]2C=C[C@@H](O)[C@@H](COC(=O)C/C=C\[C@H]1C)O2,,-2.62% [at 11.4 µM] (inactive)
O=C(COc1ccc(Cl)cc1Cl)N/N=C/CCc1ccccc1,inactive,
Cn1c(=O)c2c(ncn2CC(COCc2ccccc2Cl)OCc2ccccc2Cl)n(C)c1=O (stereo not given),15.8 µM (active),
CCOC(=O)C(=Cc1ccc(-c2ccsc2C(=O)OC)o1)C(=O)OCC,1.26 µM (active),
O=C(c1ccco1)N1CCC2(CCN(Cc3ccccc3)CC2)CC1,inactive,
Cc1cc(C)c(NC(=O)C2CCCN2C)c(C)c1 (stereo not given),inactive,
Nc1nc2c(c(=O)[nH]1)CN(c1ccc(S(N)(=O)=O)cc1)CN2,,7.1% [at 11.4 µM] (inactive)
O=C(NCCN1CCCC1)C1(S(=O)(=O)c2ccc(Cl)cc2)CC1,inactive,
COc1cccc(NS(=O)(=O)c2ccc3[nH]cc(C(=O)NCCN4CCOCC4)c(=O)c3c2)c1,7.94 µM (active),
CCC/C=C(\CCC)C(NS(=O)(=O)c1cccc2cccnc12)c1ccc(-c2ccccc2)cc1 (stereo not given),2 µM (active),
O=S(=O)(c1ccc(Br)cc1)N1CCN(S(=O)(=O)c2ccc(Br)cc2)CC1,,25.6% [at 11.4 µM] (inactive)
Cc1ccc(Cn2nc(C)c(NC(=O)c3cc(-c4ccco4)on3)c2C)cc1,12.6 µM (active),
O=C(O)[C@H]1CCCN(CCC=C(c2ccccc2)c2ccccc2)C1,inactive and 7.94 µM (active),
COc1ccc(C(=O)N2CCC3(CCN(C(=O)Nc4cccc(F)c4)CC3)CC2)cc1,inactive,
C/C(=N\OC(=O)c1ccccc1F)c1nccs1,inactive,
O=c1[nH]c2[nH]c(=S)[nH]c(=S)c2[nH]1,1.26 µM (active),
O=C1CCCC=C1[C@H](CCc1ccccc1)OC(=O)c1ccc(Br)cc1,3.16 µM (active),
O=C(O)C(Cc1cccs1)C(=O)O,,-6.54% [at 11.4 µM] (inactive)
